Measured values: PubChem BioAssay (NCI)
The panel holds about 83,000 compounds, 20% with a hit somewhere; the sample as a whole holds those more often.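 Negative percent growth values reflect cell death: -40 means 40% of the cells present at the start died, and -100 means all died.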 Unmarked numbers belong to inactive results. Calls of active or inactive are those of the source. How the source made its calls: active means growth percent below 10; inactive means the rest.

System: ACHN renal
Test: NCI-60 one-dose screen, 48 h (100 = growth as untreated, 0 = no growth, -100 = all killed)
Settings: 10 µM

Compound | growth
COc1cccc(O)c1O | 73.2%
CC(=O)/C(Cc1ccccc1)=N/O | 98.6%
C=CCNC(=O)c1ccc(OC)cc1 | 106%
C/C(=N/NC(N)=O)c1ccco1 | 102%
COCCOC(=O)c1ccc(C(C)C)cc1 | 107%
C[N+](C)=c1ccc2nc3c(cc(Nc4ccccc4)c4ccccc43)oc-2c1 | 82.1%
Nc1nc(N)c(N=Nc2ccc(C(=O)O)cc2)c(N)n1 | 103%
Nc1ncnc2[nH]ncc12 | 8.29% (active)
O=[N+]([O-])c1ccc(-c2ncc(-c3ccc(Br)cc3)o2)cc1 | 94.2%
CCOC(=O)CSc1c([N+](=O)[O-])ncn1C | 101%
CCOC(=O)Nc1nn[nH]n1 | 100%
O=C(NN=C1CCCCC1)C(=O)NN=C1CCCCC1 | 109%
CCCCOC(=O)c1ccc(C(C)C)cc1 | 104%
N#CCCN(CCCN1CCOCC1)CN1C(=O)c2ccccc2C1=O | 113%
Cc1ccccc1N=C(c1ccccc1)C1C(=O)c2ccccc2C1=O | 88.3%
CC(C)OC(C(=O)O)c1ccccc1 (stereo unspecified) | 97.2%
CCCOC(=O)C(O)c1ccccc1 (stereo unspecified) | 98.3%
COc1ccccc1NC(=O)c1cc2cc(Br)ccc2cc1O | -6% (active)
OCCN1CCOCC1 | 101%
OCC1OC(OC2C(O)C(CO)OC2(CO)OC2OC(CO)C(O)C(O)C2O)C(O)C(O)C1O (stereo unspecified) | 113%
Cc1ccc(Cl)cc1NC(=O)N(C)CCO | 103%
O=c1cc(-c2ccccc2)nc2cc(-c3ccco3)[nH]n12 | 91%
S=c1[nH]ccn1-c1ccccc1Cl | 101%
C[N+](C)(C)C(=O)c1ccccc1 | 107%
O=C(O)c1ccnc(Br)c1 | 108%
O=C1C=C(O)C(=O)C=C1O | 97.2%
C#Cc1cccc(NC(=O)c2ccc(Cl)cc2Cl)c1 | 93.5%

System: CAKI-1 renal
Test: as above
Settings: 10 µM

Compound | growth
CC(=O)/C(Cc1ccccc1)=N/O | 100%
C/C(=N/NC(N)=O)c1ccco1 | 102%
COCCOC(=O)c1ccc(C(C)C)cc1 | 99.4%
Cc1cccc(CO)c1 | 100%
Nc1ncnc2[nH]ncc12 | -9.29% (active)
CC(C)(O)C#CC#CC(C)(C)O | 97.5%
CCOC(=O)Nc1nn[nH]n1 | 113%
O=C(CCl)Nc1ccc2c(c1)C(=O)c1ccc(NC(=O)CCl)cc1C2=O | -88.7% (active)
CCCCOC(=O)c1ccc(C(C)C)cc1 | 96.7%
O=C(NC1CCCCC1)OCc1c(COC(=O)NC2CCCCC2)c(-c2ccc(Cl)c(Cl)c2)n2c1CCC2 | 8.84% (active)
N#CCCN(CCCN1CCOCC1)CN1C(=O)c2ccccc2C1=O | 98.6%
Cc1ccccc1N=C(c1ccccc1)C1C(=O)c2ccccc2C1=O | 84.6%
O=c1[nH]cc(Cl)cc1O | 85.9%
CC(C)OC(C(=O)O)c1ccccc1 (stereo unspecified) | 101%
CCCOC(=O)C(O)c1ccccc1 (stereo unspecified) | 96.3%
OCCN1CCOCC1 | 132%
OCC1OC(OC2C(O)C(CO)OC2(CO)OC2OC(CO)C(O)C(O)C2O)C(O)C(O)C1O (stereo unspecified) | 115%
CCOC(=O)C(O)C(O)C(=O)OCC (stereo unspecified) | 101%
S=c1nn[nH]c2ccccc12 | 98.3%
O=[N+]([O-])c1ccc(CO)cc1 | 102%

System: A498 renal
Test: as above
Settings: 10 µM

Compound | growth
CC(=O)/C(Cc1ccccc1)=N/O | 75.6%
C=CCNC(=O)c1ccc(OC)cc1 | 133%
C/C(=N/NC(N)=O)c1ccco1 | 111%
COCCOC(=O)c1ccc(C(C)C)cc1 | 92.8%
C[N+](C)=c1ccc2nc3c(cc(Nc4ccccc4)c4ccccc43)oc-2c1 | 51%
Cc1cccc(CO)c1 | 108%
Nc1nc(N)c(N=Nc2ccc(C(=O)O)cc2)c(N)n1 | 96.2%
COCCOCCCl | 91.2%
Nc1ncnc2[nH]ncc12 | 8.78% (active)
O=[N+]([O-])c1ccc(-c2ncc(-c3ccc(Br)cc3)o2)cc1 | 68.4%
CCOC(=O)CSc1c([N+](=O)[O-])ncn1C | 114%
CC(C)(O)C#CC#CC(C)(C)O | 93.6%
COc1cc(C2NC(=O)C(C#N)=C(Nc3cccc(C)c3)S2)ccc1O (stereo unspecified) | 112%
CCOC(=O)Nc1nn[nH]n1 | 83.8%
O=C(NN=C1CCCCC1)C(=O)NN=C1CCCCC1 | 119%
O=C(CCl)Nc1ccc2c(c1)C(=O)c1ccc(NC(=O)CCl)cc1C2=O | 12.4%
CCCCOC(=O)c1ccc(C(C)C)cc1 | 87%

Compound | growth
O=C(NC1CCCCC1)OCc1c(COC(=O)NC2CCCCC2)c(-c2ccc(Cl)c(Cl)c2)n2c1CCC2 | -67.7% (active)
Cc1ccccc1N=C(c1ccccc1)C1C(=O)c2ccccc2C1=O | -13.7% (active)
CC(C)OC(C(=O)O)c1ccccc1 (stereo unspecified) | 107%
CCCOC(=O)C(O)c1ccccc1 (stereo unspecified) | 94.7%
COc1ccccc1NC(=O)c1cc2cc(Br)ccc2cc1O | 18.2%
OCCN1CCOCC1 | 106%
OCC1OC(OC2C(O)C(CO)OC2(CO)OC2OC(CO)C(O)C(O)C2O)C(O)C(O)C1O (stereo unspecified) | 94.6%
Cc1ccc(Cl)cc1NC(=O)N(C)CCO | 111%
CCOC(=O)C(O)C(O)C(=O)OCC (stereo unspecified) | 101%
O=c1cc(-c2ccccc2)nc2cc(-c3ccco3)[nH]n12 | 82.1%
S=c1[nH]ccn1-c1ccccc1Cl | 101%
C[N+](C)(C)C(=O)c1ccccc1 | 98%
O=C(O)c1ccnc(Br)c1 | 88.7%
S=c1nn[nH]c2ccccc12 | 109%
O=[N+]([O-])c1ccc(CO)cc1 | 110%
O=C1C=C(O)C(=O)C=C1O | 92.4%
C#Cc1cccc(NC(=O)c2ccc(Cl)cc2Cl)c1 | 102%
